A selection: hits, their analogues and other compounds. The true share with any hit is near 5.3%.
MARV entry inh: Marburg virus entry inhibition. Potency, µM (series often up to 37.8 µM), for inactives: at the highest dose activity change, negative = inhibition, usual class: inhibitors. AID 540276. Marburg virus pseudotyped entry inhibition, cell reporter. actives 1.8% (n = 300,000); calls by dose curve; tested in HEK293 cells
LASV entry inh: Lassa virus entry inhibition; Lassa virus pseudotype entry inhibition, cell reporter; AID 540256; actives 1.2% (n = 300,000); Potency, µM (doses to about 37.9 µM), without a hit: at the highest dose activity change, negative = inhibition, hits mostly inhibitors; calls by dose curve; tested in HEK293 cells; further: nearly all actives have a fitted effect of over 50% in size
VACV Venus inh: vaccinia inhibition (Venus reporter) | Vaccinia virus Venus reporter expression, fluorescence | Potency, µM (series often up to 36.5 µM), inactives show at the top dose activity change, negative = inhibition, actives largely listed as inhibitors | actives 0.46% (n = 330,000) | AID 720580; calls by dose curve; tested in A549 cells; further: nearly all actives have a fitted effect of over 30% in size
Vaccinia mCherry: inhibitors of vaccinia virus infection (mCherry reporter signal); Vaccinia virus mCherry reporter infection, fluorescence; Potency, µM (highest dose often 36.5 µM), inactives show at the top dose activity change, negative = inhibition, actives largely listed as inhibitors; actives 0.63% (n = 310,000); calls by dose curve; tested in A549 cells; further: nearly all actives have a fitted effect of over 35% in size
FMDV antiviral: blocks foot and mouth disease virus. Potency, µM (top dose mostly 57.9 µM), for inactives: at the top dose activity change, negative = inhibition, hits mostly inhibitors. actives 1.2% (n = 410,000). FMDV antiviral cell-based qHTS; calls by dose curve; tested in HEK293T cells; further: read-out not given here; nearly all actives have a fitted effect of over 45% in size
HCV inh: inhibitors of hepatitis C virus infection; Huh7.5.1 HCVcc-Cre infection, luciferase reporter, 44 h; actives 3.4% (n = 340,000); Potency, µM (doses to about 41.8 µM), without a hit: at the highest dose activity change, negative = inhibition, usual class: inhibitors; AID 651820; active means well fitted inhibition curve with a large enough effect; inconclusive means small, poorly fitted or top-dose-only effect, or another doubt; inactive means no such curve, though single readings can be large or run the other way
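Seed cells (1,000/well) for 4 h; treat with compound and infect with HCVcc-Cre, moi about 0.5. Incubate 44 h, then detect luciferase activity.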
Numbers without * were called inactive; i = inactive; ? = inconclusive; . = not tested or not shown; [ ] = remark or other dose. On the % scale 0 is the no-effect control and ±100 the full control effect; potency means the concentration at half of the fitted maximal effect.

SMILES	MARV entry inh	LASV entry inh	VACV Venus inh	Vaccinia mCherry	FMDV antiviral	HCV inh
CC1CCCCC1NC(=O)COC(=O)c1ccc2c(c1Cl)C(=O)c1ccccc1C2=O (centres undefined)	?	-13%	.	.	-19%	25µM*
Cc1noc(/C=C/c2cccnc2)c1[N+](=O)[O-]	.	.	.	.	14µM*	?
O=C(c1cc2c(s1)-c1ccccc1S(=O)(=O)C2)N1CCN(Cc2ccccc2)CC1	-2%	.	?	?	20µM*	10µM*
O=C(Nc1cccc(C(F)(F)F)c1)c1ccc2sc([C@H]3C[C@H](O)[C@@H](CO)O3)nc2c1	.	.	?	?	20µM*	.
CCOC(=O)N1CCN(Cc2nc(N)nc(Nc3ccc(Oc4ccccc4)cc3)n2)CC1	?	?	?	.	32µM*	?
Cc1ccc(-n2ncc(C(=O)NCCc3ccsc3)c2C2CCN(C(=O)OC(C)(C)C)CC2)cc1C	.	?	-15%	-19%	43%	.
CC(=O)Nc1nc(-c2ccccc2)c(-c2ccccc2)s1	.	.	-10%	i	.	.
C/C(N)=C(/C#N)C(=O)CSc1nnc(COc2ccccc2Cl)o1	1%	-1%[46.1 µM]	?	7.9µM*	29%	-3%
NC(=O)CC(NC(=O)c1ccccc1)c1ccc(NCc2ccc(F)cc2)c([N+](=O)[O-])c1 (centres undefined)	.	.	-17%	?	-27%	-22%
CCCCCCC(=O)Cc1cc(OC)c(OC)cc1C=C(C(C)=O)C(=O)OC	-11%[14.2 µM]	.	.	.	.	.
O=C(Nc1ccc(N2CCCC2)c(Cl)c1)c1ccco1	?	12µM*	-19%	-2%	.	?
Cc1[nH]c2ccc(C(=O)OCC(=O)NC3(C#N)CCCCC3)cc2c1C	?	6.3µM*	?	-27%	?	?
Cc1oc(-c2ccccc2NC(=O)c2cccnc2)nc1CNC(=O)c1ccc(N(C)C)cc1	.	.	-2%	-8%	4%	.
Cc1ccc(NC(=O)N(C2=NCC(C)S2)c2ccccc2)cc1 (centres undefined)	?	3%	.	.	46%	7%
Fc1ccccc1CSc1ncnc2c1ncn2C1CCCO1 (centres undefined)	0.89µM*	?	7%	?	29%	-22%
C#CC(C)(CC)NC(=O)Cn1nnc(-c2ccc(OCc3ccccc3C)cc2)n1 (centres undefined)	18%[46.1 µM]	?	?	?	-29%	.
O=C(NCc1ccccc1)C(=O)Nc1c2c(nn1-c1ccccc1)CSC2	.	-11%[46.1 µM]	-26%	?	-7%	.
COc1cccc(C(=O)Nc2cccc(-c3ccc(N4CCOCC4)nn3)c2)c1OC	?	13%	-27%	?	0%	?
NC(=O)CC(NC(=O)Cc1cccc2ccccc12)c1ccc(NC2CCCC2)c([N+](=O)[O-])c1 (centres undefined)	.	.	-4%	i	6%	-2%
Cc1c(NC(=O)c2cc(-n3cnnc3)ccc2Cl)cccc1-c1nc2ccccc2s1	?	1%	-5%	i	14%	?
O=C(c1cccnc1)c1cc2ccccc2[nH]1	11%	-2%	-2%	-7%	3%	27%
O=C(c1ccc(S(=O)(=O)N2CCCC2)cc1)N1CCN(Cc2ccc3c(c2)OCO3)CC1	9%	-11%	0%	.	-23%	-16%
C#CCN(C[C@H]1[C@H](OC(=O)Nc2c(C)noc2C)[C@H](OC(=O)Nc2c(C)noc2C)C[C@@H](C(=O)OC)[C@H]1C(=O)OC)S(=O)(=O)c1ccc(C)cc1	.	.	-15%	-4%	32µM*	.
CCOc1ccc(-n2nc(CO)c(C(=O)NCCCc3ccccc3)n2)cc1	-26%[46.1 µM]	-1%[46.1 µM]	-9%	0%	9%	.
COc1ccc(OC)c(-c2cc(Cl)c3c(c2)CC(CNC(=O)/C=C/c2ccccn2)O3)c1 (centres undefined)	.	.	-8%	-2%	11%	.
SMILES	MARV entry inh	LASV entry inh	VACV Venus inh	Vaccinia mCherry	FMDV antiviral	HCV inh
COC(=O)c1c(NC(=O)Cc2cccs2)sc(C)c1C	-20%	10%	.	.	-8%	11µM*
CCCN(CCC)CCNC(=O)c1cc2c(=O)oc3ccc(C)cc3c2s1	15%[46.1 µM]	7%[46.1 µM]	-7%	-3%	-14%	.
Nc1nonc1C(=O)NCCNCc1cc(Br)ccc1OCc1ccccc1F	?	-19%	.	.	?	10µM*
COC(=O)Nc1nc2ccccc2[nH]1	20%	-3%	-17%	?	20%	16%
O=C(Nc1ccccc1[N+](=O)[O-])c1csnn1	13%[46.1 µM]	-3%[46.1 µM]	-4%	1%	34%	.
Cc1ccc2[nH]c3c(c2c1)CN(C(=O)CC1(c2ccccc2)CC(=O)N(Cc2cccnc2)C1=O)CC3 (centres undefined)	.	.	-17%	-13%	-5%	.
CCC(C)Sc1ccc(-c2nc3ccc(C)cn3c2NCc2ccccc2)cc1OC (centres undefined)	.	.	13µM*	?	35µM*	4µM*
COc1cccc([C@H]2NC(=O)C[C@@H]3C[C@@H](C)[C@@H](c4cccc(OC)c4)N3C(=O)C=CC[C@@H]2C)c1	8%[14.2 µM]	?	.	.	.	.
CSc1cccc(NC(=O)/C=C/c2ccccc2)c1	?	?	.	.	37%	?
CSc1nc(C(=O)NCc2nc(-c3cccc(NC(=O)c4ccccn4)c3)oc2C)cs1	.	.	-2%	-13%	14%	.
CCOc1ccc(CC2NCCc3cc(OCC)c(OCC)cc32)cc1OCC (centres undefined)	.	.	.	.	?	6.3µM*
CCCCC[C@@H](C)N1C[C@@H](COCc2ccccc2)Oc2cc(N3CCC[C@@H]3CO)ccc2S1(=O)=O	.	.	-12%	-14%	-2%	.
O=C1Cc2ccccc2C1=C1C=c2ccccc2=C1	.	.	14%	-14%	.	.
O=C1NC[C@H](CCCCN2C[C@H](Cc3ccc(O)cc3)N(CCc3ccccc3)C(=O)C2=O)N(CCC2CCCCC2)C1=O	.	.	-2%	-9%	-10%	.
CCN1CCN(C(c2ccc(OC)cc2)c2c(O)cc(C)n(CCOC)c2=O)CC1 (centres undefined)	.	-8%[46.1 µM]	-10%	-8%	-15%	.
Cc1ccc(-c2nc3ccccc3[nH]2)s1	13µM*	?	-6%	-14%	14%	?
CCC(C)(C)n1nnnc1C(c1cccs1)N1CC=C(c2ccc(F)cc2)CC1 (centres undefined)	15µM*	?	-26%	-23%	.	?
COc1cc(/C=C2/SC(=Nc3ccc(O)cc3)NC2=O)ccc1O	.	.	44%	13µM*	-4%	?
O=C1NC(Cc2ccccc2)c2nc3ccc(Cl)cc3c(=O)n2-c2ccccc21 (centres undefined)	.	.	.	.	.	12%
COc1ccc(CC(=O)O/N=C(\N)Cc2ccc(OC)cc2)cc1	11%	-19%	.	.	-20%	6%
O=C(C(c1ccccc1)c1ccccc1)N1CC[C@@]2(O)CCCC[C@H]2C1	5.6µM*	-16%	-17%	i	-12%	25%

Bioassay records from PubChem.
